# High-throughput results deposited in PubChem by several laboratories.
# The list is not random: actives were taken first. Their share in the collection is about 4.6%.
# SKKanGAS inh = blocks kanamycin growth of S. pyogenes SKKanGAS strain | BacTiter-Glo, 6 h | inhibition, % at 7.5 µM | 300,000 compounds, 1.3% hits | AID 1662;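 active = mean replicate score, as percent of positive control median, at least 50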;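 also: strain carries kanamycin resistance gene driven by streptokinase promoter and grows in 40 µg/ml kanamycin; loss of luminescence reflects streptokinase promoter inhibition or plain growth inhibition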
# TIM10 inh = inhibits growth of TIM10 yeast strain; S. cerevisiae TIM10 strain growth, BacTiter-Glo luminescence, 24 h; inhibition, % at 10 µM; 330,000 compounds, 1.4% hits; AID 463195;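 active = inhibition of 40% or more at the single tested concentration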;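 also: wild-type TIM10 isogenic control strain grown at permissive 25 °C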
# tim10-1 inh = inhibits growth of tim10-1 mutant yeast | inhibition, % at 20 µM | 330,000 compounds, 2.2% hits | S. cerevisiae tim10-1 ts strain growth, BacTiter-Glo, 24 h;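 active = inhibition of at least 40%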;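 also: mutant grown at 25 °C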
# PfHsp90 yeast 2 = growth inhibition of yeast expressing Plasmodium Hsp90; 310,000 compounds, 0.32% hits; S. cerevisiae expressing PfHsp90, BacTiter-Glo ATP, 48 h; yeast lacking PDR1 and PDR3 efflux regulators; inhibition, % at 9.4 µM;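 active = every replicate shows inhibition above about 80%, whatever the replicate mean, limit read from the data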
# V-ATPase pH = alters yeast V-ATPase proton transport | AID 504577 | S. cerevisiae, pHLuorin cytosolic pH fluorescence | response, % at 10 µM | 350,000 compounds, 0.37% hits; in the data active = response mostly above about 7.3%, no sharp cut-off; inactive = mostly below about 5.4%; also: actives read high
# tim23-1 inh = growth inhibitors of tim23-1 mutant yeast. inhibition, % at 20 µM. S. cerevisiae tim23-1 growth, BacTiter-Glo luminescence, 24 h. 330,000 compounds, 1.3% hits;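 active = growth inhibition of the mutant yeast at or above 50%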;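 also: temperature-sensitive mutant grown at 25 °C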
# tim23-1 confirm = confirmation of tim23-1 mutant yeast growth inhibitors. 4,400 compounds, 83% hits. inhibition, % at 20 µM. shares compounds with tim23-1 inh. S. cerevisiae tim23-1 growth, BacTiter-Glo luminescence, 24 h;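 active = inhibition above about 39% in either of two replicate wells at 20 µM, limit read from the data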;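 also: temperature-sensitive tim23-1 mutant grown at 25 °C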
# A number is an active result; . = inactive; / = not tested or not shown.
SMILES,SKKanGAS inh,TIM10 inh,tim10-1 inh,PfHsp90 yeast 2,V-ATPase pH,tim23-1 inh,tim23-1 confirm
Nc1cc(=O)[nH]c(SCC(=O)NCCC2=CCCCC2)n1,/,.,.,/,.,.,/
O=C1NN=C(c2ccc(Cl)cc2)CC1c1cccc(Br)c1 (stereo not drawn),.,.,.,.,.,53,59
CCCCCCCCCCCCCC(=O)O,/,.,.,.,.,.,/
COc1ccc(Cl)cc1C(=O)Nc1cccnc1,.,.,.,.,.,.,/
O=C(O)c1cc([N+](=O)[O-])ccc1NCCCc1ccccc1,.,.,.,.,.,.,/
CCc1cccc(NC(=O)Cn2c(=O)c3cccn3c3ccccc32)c1,.,.,.,.,.,.,/
O=C(NCc1ccccc1)C(c1ccncc1)N(C(=O)c1csnn1)c1cccc(F)c1 (stereo not drawn),.,.,.,.,.,.,/
N#Cc1nc(Nc2cc(F)cc(F)c2)c2ncn(CC(F)F)c2n1,/,.,.,.,.,52,.
O=C1ON=C(c2ccccc2)/C1=C/c1ccccc1,.,.,.,.,.,51,39
COc1cc(C(=O)O[C@H]2C/C(C)=C/CC[C@@]3(C)O[C@@H]3[C@H](O)[C@@H]2C(C)C)cc(OC)c1OC,.,.,.,.,.,.,/
COc1coc(C(O)C[N+](=O)[O-])cc1=O (stereo not drawn),.,.,.,.,.,.,/
Clc1cccc(CNCCNCc2cccc(Cl)c2)c1,.,.,.,.,.,.,/
COCCNC(=O)/C(C#N)=C/c1ccc(SC)cc1,.,.,.,.,.,.,/
O=C(NC(=S)NC1CCCC1)c1ccccc1,.,.,.,.,.,58,46
Cc1ccc(CN2CCC(C(=O)c3ccc(F)cc3)CC2)cc1,/,/,/,/,.,/,/
O=C(N/N=C\c1ccc(O)c([N+](=O)[O-])c1)C1COc2ccccc2O1 (stereo not drawn),.,.,.,.,.,.,/
CS(=O)(=O)c1ccc2nc(NC(=O)c3ccco3)sc2c1,.,.,.,.,.,54.2,52.2
CC(C)(C)c1csc(NC(=O)c2cccs2)n1,.,.,.,.,.,56,.
CC(=O)Nc1ccc(S(=O)(=O)N(Cc2cccnc2)Cc2cc3ccc(C)cc3[nH]c2=O)cc1,.,.,.,.,.,52,53
Fc1ccc(-c2csc3ncnc(Cl)c23)cc1,.,.,.,.,.,.,/
O=C1OC(c2ccccc2)=N/C1=C\C=C\c1ccco1,.,.,.,.,.,82,81
CN(c1ccccc1)C(c1ccc(F)cc1)c1nnnn1CC1CCCO1 (stereo not drawn),.,.,.,.,.,.,/
CCCCCC(=O)c1ccc(O)cc1O,.,.,.,.,.,53.7,47.2
CC(NC(=O)CCC(=O)c1ccccc1)c1ccc(F)cc1 (stereo not drawn),.,.,.,/,.,.,/
Cc1cc(Cl)ccc1OC(C)C(=O)NNC(=O)C1CCCCC1C(=O)O (stereo not drawn),.,.,.,.,.,.,/
SMILES,SKKanGAS inh,TIM10 inh,tim10-1 inh,PfHsp90 yeast 2,V-ATPase pH,tim23-1 inh,tim23-1 confirm
CCCn1c(SCC(=O)Nc2ccccc2N2CCCCC2)nc2c1c(=O)n(C)c(=O)n2C,.,.,.,.,.,.,/
Cc1ccnc(NC(=O)c2ccc3c(c2)C(=O)N(CC(C)C)C3=O)c1,.,.,.,.,.,63,57
COc1cccc(Nc2nc(-c3ccccc3)nc3ccccc23)c1,.,.,.,.,.,50,45
NC(=S)N/N=C/c1coc2ccc(Br)cc2c1=O,.,.,.,.,.,78,75
CC1c2[nH]c3ccccc3c2CCN1C(=O)Nc1ccccc1 (stereo not drawn),.,.,.,.,.,64,50
CSC1=NC(C)(C)C=C(/C=C/c2ccc(Cl)cc2Cl)N1,.,.,.,.,.,.,/
CC(=O)Oc1cc2c(cc1Cl)C(c1cccs1)CC1(CC(C)(C)NC(=S)N1)O2 (stereo not drawn),.,.,.,.,.,.,/
CC1CCN(CCc2nc3cc(NC(=O)COc4ccc(Cl)cc4)ccc3n2C)CC1,.,.,.,.,.,.,/
CC(=O)c1cccc(NC(=O)c2cc(S(=O)(=O)N3CCCCC3)ccc2N2CCOCC2)c1,/,/,/,/,.,/,/
COCCNC(=O)/C(C#N)=C/c1ccc(OCc2ccc(F)cc2)cc1,.,.,.,.,.,56,48
CC(C)CCNc1nc(N)c([N+](=O)[O-])c(N2CCCCCC2)n1,.,.,.,.,.,50,.
CCc1ccc2nc(SCC(=O)Nc3nnc(C)s3)c(C)cc2c1,.,.,.,.,.,58,.
CCCCN(C(=O)c1ccc(C)cc1)c1c(N)n(CCC)c(=O)[nH]c1=O,.,.,.,.,.,53,54
Cc1c([N+](=O)[O-])cnc(Sc2ccccc2)c1[N+](=O)[O-],.,.,.,.,.,75,73
CCOC(=O)c1cccc(NC(=O)c2cc3ccccc3o2)c1,.,.,.,.,.,58,52
O=C(/C=C/c1ccccc1)Oc1cccc2cccnc12,.,.,.,.,.,54,43
CC1CC1C(=O)Nc1nc(-c2ccccc2)cs1 (stereo not drawn),.,.,.,.,.,53.0,46.9
Cc1ccc2nc(-c3cc(-c4ccccc4)no3)cn2c1,.,.,.,.,.,55,47
O=S(=O)(c1ccc(-c2nc3ccccc3s2)cc1)N1CCCC1,.,.,.,.,.,.,/
C[C@H](CO)N1C[C@H](C)[C@@H](CN(C)C(=O)NC2CCCCC2)Oc2ccc(NS(C)(=O)=O)cc2C1=O,/,.,.,.,.,.,/
CC(Oc1cccc(Cl)c1)C(=O)Nc1nc(-c2ccccn2)cs1 (stereo not drawn),.,.,.,.,.,67,55
CC(C)c1ccccc1NC(=O)CSc1n[nH]c(=O)n1C1CC1,/,.,.,.,.,.,/
O=C(/C(=C/O)N=Nc1ccc(Cl)cc1)c1ccncc1,.,.,.,.,.,62,57
CCOC(=O)Nc1ccc(C(=O)Oc2ccccc2)c(O)c1,.,.,.,.,.,57.0,54.5
CCCCCc1ccc(OCCCC[n+]2ccc(C)cc2)c(CCCCC)c1,.,.,.,.,.,53.2,.
SMILES,SKKanGAS inh,TIM10 inh,tim10-1 inh,PfHsp90 yeast 2,V-ATPase pH,tim23-1 inh,tim23-1 confirm
Cc1ccc(Nc2nc(-c3c(C)nc4ncccn34)cs2)cc1,.,.,.,.,.,.,/
COc1cc(OC)c(NC2c3ccccc3C(=O)N2c2cc(C)ccn2)cc1Cl (stereo not drawn),.,.,.,.,.,52,42
O=C(N/N=C/C(Br)=C/c1ccccc1)c1ccccc1F,.,.,.,.,.,69.0,51.1
CC(=O)c1ccc(NC(=O)Cn2c3ccccc3c3nc(=O)cc(C)n32)cc1,.,.,.,.,.,.,/
CC(C)Cc1nc(N2CCN(C(=O)c3ccccc3)CC2)c(C#N)c2c1CCC2,.,.,.,.,.,.,/
Cn1ncc([N+](=O)[O-])c1C(=O)Nc1nc2ccccc2n1CCN1CCCCC1,.,.,.,.,.,.,/
NNc1ncnc2scc(-c3ccc(Cl)cc3)c12,.,.,.,.,.,58.2,49.6
